# Sampled rows, rich in hits. Any-hit rate of the full collection: about 3.4%.
# SMARCA2 act: increases SMARCA2 function in MMTV reporter cells; activation, % at 9.1 µM; AID 652017; MG213 cells, MMTV-luciferase reporter, dexamethasone, overnight; 1% of 370,000 active; in the data active = activation above about 7.8%
# Gli-Sufu block: Gli-Sufu pathway antagonism | 0.74% of 340,000 active | Sufu-KO-LIGHT fibroblasts, Gli luciferase reporter luminescence | AID 588413 | inhibition, % at 5 µM;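 active = inhibition above about 55%, limit read from the data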
# FXN GAA850 act: activators of GAA850 frataxin (FXN) promoter; HEK293 lucGAA850 FXN promoter luciferase reporter, 24 h; percent of 10 µM SAHA response; activation, % at 6 µM; 0.56% of 360,000 active; AID 540364;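 active = activation above the average of all compounds screened plus 3 SD, cutoff fixed separately per campaign, cut at about 7.5% in these data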
# Cardio protect: protects H9c2 cardiomyocytes from peroxide injury | protection from H2O2 cell death, % at 20 µM | H2O2 injury protection, ATPLite, 2 h | 0.63% of 360,000 active;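 active = compounds giving at least 50% protection of heart cells from peroxide-induced death in the single-dose screen, raw or plate-pattern-corrected value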
# GalR3 antagonist: human GalR3 antagonism; O60755; HEK293 GalR3-CNG cAMP membrane potential fluorescence; galR3 body fused to GalR1 C-terminus; inhibition, % at 3 µM; 0.44% of 360,000 active;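 active = inhibition above the screen-wide average plus 3 SD, cut at about 13% in these data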;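 also: forskolin and galanin both at EC90 stimulate the cells; cAMP rise reported by CNG channel membrane potential dye signal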
# Target sequence (O60755 1-299 limits assumed): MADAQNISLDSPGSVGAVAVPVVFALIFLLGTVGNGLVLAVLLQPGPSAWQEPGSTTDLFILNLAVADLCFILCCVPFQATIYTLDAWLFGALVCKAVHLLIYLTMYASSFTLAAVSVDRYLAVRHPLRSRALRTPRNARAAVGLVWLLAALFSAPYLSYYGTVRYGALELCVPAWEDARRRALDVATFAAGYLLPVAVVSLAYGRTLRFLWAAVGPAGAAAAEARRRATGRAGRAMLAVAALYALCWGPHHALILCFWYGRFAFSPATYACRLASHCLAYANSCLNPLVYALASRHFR
# NR2F2 inh: blocks human COUP-TFII nuclear receptor. inhibition, % at 8.6 µM. AID 686940. 0.7% of 370,000 active. P24468. HEK293T NGFI-A luciferase reporter, luminescence;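 active = inhibition above a per-plate cutoff, mean inhibition of test wells between control levels plus 3 SD, cut at about 38% in these data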;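 also: cells cotransfected with COUP-TFII expression vector driving the NGFI-A reporter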
# GAA30 FXN cntr: counter-screen for GAA850 frataxin promoter activators: GAA30 promoter activation | shares compounds with FXN GAA850 act | HEK293 lucGAA30 FXN promoter luciferase, 24 h; DMSO = 0%, 5 µM ipriflavone = 100% | activation, % at 6 µM | 66% of 1,900 active | AID 588350;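 active = mean activation above the mean of solvent-only control wells plus 3 SD, cut at about 22% in these data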;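 also: counterscreen of GAA850 promoter hits where activity marks nonselective or luminescence artifacts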
# FXN GAA850 conf: confirmation of GAA850 frataxin (FXN) promoter activators | shares compounds with FXN GAA850 act | HEK293 lucGAA850 FXN promoter luciferase reporter, 24 h; 100% = activation by SAHA | activation, % at 6 µM | 86% of 1,900 active | AID 588351;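 active = mean activation above a set limit taken from the primary screen, cut at about 8% in these data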
# Numbers stand for hits; n = inactive; x = no result given.
SMILES,SMARCA2 act,Gli-Sufu block,FXN GAA850 act,Cardio protect,GalR3 antagonist,NR2F2 inh,GAA30 FXN cntr,FXN GAA850 conf
O=C(C=Cc1cccc(O)c1)c1ccccc1O,n,n,n,n,n,n,x,x
c1nc(NCC2CCCC2)c2cc(-c3ccc4c(c3)OCO4)ccc2n1,x,x,x,x,x,n,x,x
O=C(CSCc1ccccc1Cl)Nc1ccc2c(c1)OCCO2,n,n,n,n,n,n,x,x
O=C(CCCc1ccccn1)c1cccc2ccccc12,n,n,n,n,n,n,x,x
COc1ccc(OC)c(NC(=O)C2CCCN(S(=O)(=O)c3c(C)nn(C)c3C)C2)c1 (stereo not drawn),n,n,14.1,n,n,n,n,9.3
NS(=O)(=O)c1ccc(NC(=S)N2CCN(Cc3ccc(Cl)c(Cl)c3)CC2)cc1,n,n,n,n,n,n,x,x
Nc1cccc2nc3ccccc3cc12,x,n,18.6,n,x,x,n,101.3
Cc1ccc(-c2nnc3c4ccccc4c(C)nn23)cc1S(=O)(=O)N1CCN(CCO)CC1,n,n,7.6,n,n,n,32.1,16.8
COC(=O)N(C)C[C@@H]1OCc2ccccc2-c2c(n(C)c3ccccc23)C(=O)N([C@H](C)CO)C[C@@H]1C,n,x,16,n,n,n,33,14
CCOC(=O)COc1ccc(S(=O)(=O)NCc2cccnc2)cc1,n,n,n,n,n,n,x,x
COc1ccccc1N(C)S(=O)(=O)c1ccc(Cl)c(C(=O)NCC2(N(C)C)CCCCC2)c1,n,n,11.8,n,n,n,24.9,n
Clc1cccc(-c2nc(-c3ccccn3)no2)c1,n,n,n,n,n,n,x,x
Cc1cc(C)nc(N/N=C/c2cc3c(cc2[N+](=O)[O-])OCO3)n1,n,n,n,n,n,n,x,x
CC(=O)N1Cc2ccccc2CC1C(=O)OCC(=O)c1c(N)n(C)c(=O)n(C)c1=O (stereo not drawn),n,n,n,n,n,n,x,x
CC(C)(C)c1ccc(Cn2nnc3c(=O)[nH]c(C4CCN(C(=O)Cc5cccs5)CC4)nc32)cc1,n,n,8.3,n,n,n,n,10
O=C(OCC#CCSc1nnc(-c2cccc3ccccc23)o1)c1ccc(F)nc1,x,x,x,x,x,n,x,x
CNc1nc(SCC(=O)Nc2ccc(Cl)c(Cl)c2)nc(N2CCOCC2)n1,n,n,n,n,n,n,x,x
CCOc1ccc(-c2cn3ccccc3n2)cc1[N+](=O)[O-],n,n,9.2,n,n,n,121,40
Cc1ccccc1CS(=O)(=O)c1nnc([C@H](Cc2ccccc2)NC(=O)OC(C)(C)C)o1,n,n,12,n,n,n,n,n
O=C(COc1ccccc1Cl)NC(=O)NC1CCCC1,n,n,8.0,n,n,n,111.4,29.6
O=c1[nH]c(=O)n(C2OC(CO)C(O)C2O)cc1F (stereo not drawn),x,n,19,n,x,x,n,78
COc1ccc(CNC(=O)c2nc(S(=O)(=O)Cc3ccccc3)ncc2Cl)cc1,n,n,n,n,n,n,x,x
Cc1ccccc1S(=O)(=O)N(C)C[C@@H]1OCc2ccccc2-c2c(n(C)c3ccccc23)C(=O)N([C@H](C)CO)C[C@@H]1C,n,x,20,n,n,n,n,10
COc1ccc(NC(=O)C2(C)CCN2Cc2ccc(OC)c3ccccc23)cc1OC (stereo not drawn),n,x,7.7,n,n,n,22,13
Cc1cc(C)nc(/N=C(\N)Nc2cccc(OCc3ccccc3)c2)n1,n,n,n,n,n,n,x,x
SMILES,SMARCA2 act,Gli-Sufu block,FXN GAA850 act,Cardio protect,GalR3 antagonist,NR2F2 inh,GAA30 FXN cntr,FXN GAA850 conf
CCC[C@H]1[C@@H](OC(=O)NCc2ccc(Cl)cc2)CC[C@@]23CCCN2C(=O)CCC[C@@H]13,x,x,x,x,x,n,x,x
COc1ccnc(NCc2ccc(Cl)cc2)c1C#N,n,n,10.4,n,n,n,54.7,20.1
O=C(/C=C/c1ccc([N+](=O)[O-])cc1)c1cccs1,n,n,n,n,n,n,x,x
COC(=O)[C@]1(C)N[C@H](CN(C)C(=O)Nc2ccccc2)[C@@H]2C(=O)N(Cc3ccccc3)C(=O)[C@@H]21,n,n,9.4,n,n,n,22.0,9.8
CN(C(=O)c1cccc(N2C(=O)C3C4C=CC(C4)C3C2=O)c1)C1CCCCC1 (stereo not drawn),n,n,n,n,n,n,x,x
c1ccc(C2=Nn3c(nnc3-c3cc(-c4ccccc4)n[nH]3)SC2)cc1,n,n,8.3,n,n,n,41,23
CC(C)NC(=O)N(C)C[C@@H]1OCc2ccccc2-c2c(n(C)c3ccccc23)C(=O)N([C@@H](C)CO)C[C@@H]1C,n,x,n,n,n,n,x,x
CC(=O)NCC1(O)CCCC(C)C1 (stereo not drawn),n,n,n,n,n,n,x,x
Cc1cc(O)ccc1N/C=C/c1onc(C)c1[N+](=O)[O-],n,n,9.1,n,n,n,122,39
CCOC(=O)c1[nH]c2ccc(OC)cc2c1NC(=O)c1ccccc1C(=O)O,n,n,8.0,n,n,n,28,13
C/C(CC1CC(C)(C)OC1=O)=N\NC(N)=S (stereo not drawn),n,n,n,n,n,n,x,x
COCC(C)NC(=O)NC1(C(F)(F)F)Oc2ccc(Cl)cc2O1 (stereo not drawn),n,n,10.2,n,n,n,n,18.2
COc1ccc(S(=O)(=O)N2CCCN(S(=O)(=O)c3ccc(OC)c(C)c3)CC2)cc1C,n,n,8.3,n,n,n,29.6,17.4
CCCCCn1nnnc1C1(C)CN(S(C)(=O)=O)CC(=O)N1Cc1ccco1 (stereo not drawn),n,x,x,x,x,n,x,x
Cc1c(C=NCCOCc2ccccc2)cnn1C,n,n,10,n,n,n,n,9.0
COc1ccc(-n2ncc3c(=O)n(Cc4c(F)cccc4Cl)cnc32)cc1,n,n,n,n,n,n,x,x
CNC(=S)Nc1ccc(-c2nc3ccc(C)cc3s2)cc1,n,n,8.4,n,n,n,114,39
O=C(O)c1ccc(N/N=C/c2ccc(-c3cccc(Cl)c3)o2)cc1,n,n,11,n,n,n,112,42
Cc1cc(C)nc(-n2nc(C)c(Br)c2Nc2ccc(Br)cc2)n1,n,n,n,n,n,n,x,x
COc1ccccc1-c1cc(-c2ccc(C)cc2)nc(SCc2nnc(-c3ccccc3)o2)c1C#N,n,n,n,n,n,n,x,x
Cc1ccc(NC2=C(Cl)C(=O)OC2OC(C)C)cc1 (stereo not drawn),n,n,n,n,n,n,x,x
O=C(CSc1nnc(-c2ccccc2F)n1Cc1ccco1)Nc1ccccc1-c1ccccc1,n,x,x,x,x,n,x,x
C=C1CCN([C@@H](Cc2ccccc2)C(=O)Nc2ccc(OC)cc2)S(=O)(=O)c2ccccc21,n,n,11.9,n,n,n,28.9,13.1
COc1ccc(C=NNC(=S)NN=Cc2ccc(OC)c(OC)c2)cc1OC,n,n,8.7,n,15.8,n,87.2,30.5
O=C(Nc1ccc2oc(-c3cccc4ccccc34)nc2c1)c1ncn[nH]1,n,n,8.8,n,n,n,104.5,40.6
Cc1sc(N)nc1-c1ccc(Oc2ccccc2)cc1,n,n,8.8,n,n,n,62.6,24.7
CCC12C(=O)C(CC)(C(c3ccccc3)=C1c1ccccc1)[C@@H]1C(=O)N(c3ccccc3)C(=O)C12 (stereo partly drawn),n,n,11.5,n,n,n,n,11.4

# Bioassay records: PubChem, several laboratories
